Screening data (PubChem BioAssay)
A selection: hits, their analogues and other compounds. The true share with any hit is near 0.54%.
EPAC1 antagonist: qHTS for Antagonist of cAMP-regulated guanine nucleotide exchange factor 3 (EPAC1): primary screen | Rap guanine nucleotide exchange factor 3 (Homo sapiens), O95398 | EPAC1 GEF assay, Rap1b-BODIPY-GDP exchange fluorescence | Potency, µM (titrated, usually from 115 µM), without a hit: at the highest dose activity change, negative = inhibition, hits mostly inhibitors | 360,000 tested, 0.14% active;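 note: plate controls were vehicle for no effect and positive control for full effect; nearly all actives have a fitted effect of over 50% in size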
Target sequence (O95398 whole entry, looked up): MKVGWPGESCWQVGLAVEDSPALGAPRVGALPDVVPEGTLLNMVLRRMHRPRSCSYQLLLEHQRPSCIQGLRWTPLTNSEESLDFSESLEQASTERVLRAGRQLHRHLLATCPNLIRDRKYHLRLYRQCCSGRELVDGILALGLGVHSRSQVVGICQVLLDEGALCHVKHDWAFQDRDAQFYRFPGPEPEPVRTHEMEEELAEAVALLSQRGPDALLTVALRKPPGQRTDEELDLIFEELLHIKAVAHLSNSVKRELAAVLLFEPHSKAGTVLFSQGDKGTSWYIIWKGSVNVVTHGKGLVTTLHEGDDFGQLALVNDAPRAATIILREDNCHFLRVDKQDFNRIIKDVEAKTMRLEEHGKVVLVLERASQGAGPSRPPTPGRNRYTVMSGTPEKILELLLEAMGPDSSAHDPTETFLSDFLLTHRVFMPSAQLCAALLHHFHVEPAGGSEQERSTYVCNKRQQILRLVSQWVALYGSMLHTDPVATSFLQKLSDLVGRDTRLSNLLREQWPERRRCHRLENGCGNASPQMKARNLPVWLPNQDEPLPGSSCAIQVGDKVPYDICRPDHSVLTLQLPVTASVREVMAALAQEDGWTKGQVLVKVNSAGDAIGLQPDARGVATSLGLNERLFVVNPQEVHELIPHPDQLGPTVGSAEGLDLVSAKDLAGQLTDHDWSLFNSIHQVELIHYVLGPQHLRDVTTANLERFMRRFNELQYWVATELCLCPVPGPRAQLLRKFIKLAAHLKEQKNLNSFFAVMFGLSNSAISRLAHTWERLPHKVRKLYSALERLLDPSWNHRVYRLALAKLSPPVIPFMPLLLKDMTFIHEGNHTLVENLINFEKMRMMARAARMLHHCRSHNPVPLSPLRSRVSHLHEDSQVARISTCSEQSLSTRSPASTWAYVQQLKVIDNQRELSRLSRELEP
EPAC2 ag: qHTS for Agonist of cAMP-regulated guanine nucleotide exchange factor 4 (EPAC2): primary screen; EPAC2 activation, biochemical qHTS; response scale: 100% = 6.5 mM cAMP response; Potency, µM (highest dose often 154 µM), inactives show top-dose activation, actives largely listed as activators; 360,000 tested, 0.079% active; note: nearly all actives have a fitted effect of over 50% in size
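Guanine nucleotide exchange by EPAC2 is measured as reduced fluorescence of BODIPY-GDP once it is released from 250 nM Rap1B. Plates are read kinetically for 30 min at room temperature; results are scaled to 6.5 mM cAMP.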
EPAC1 agonist: qHTS for Agonist of cAMP-regulated guanine nucleotide exchange factor 3 (EPAC1): primary screen | Rap guanine nucleotide exchange factor 3 (Homo sapiens), O95398 | 360,000 tested, 0.073% active | Potency, µM (doses to about 154 µM), for the others: at the highest dose activation, actives largely listed as activators | EPAC1 agonist qHTS, biochemical assay; response scale: 100% = response to 6.5 mM cAMP; note: nearly all actives have a fitted effect of over 60% in size
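Nucleotide exchange by EPAC1 (100 nM) on Rap1B–BODIPY-GDP (250 nM) in the presence of 50 uM GDP is tracked fluorescently at 480/540 nm over 30 min. Signals are normalized to a 6.5 mM cAMP control.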
TDP1 block: qHTS Assay for Inhibitors of Tyrosyl-DNA Phosphodiesterase (TDP1) | recombinant TDP1, AlphaScreen DNA substrate cleavage | Potency, µM (top dose mostly 130 µM), for inactives: at the highest dose activity change, negative = inhibition, most hits filed as inhibitors | 350,000 tested, 0.28% active | AID 485290, 2010; note: % is set by controls: 0 for no effect and ±100 for the full control effect; nearly all actives have a fitted effect of over 40% in size
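AlphaScreen read-out: signal falls as enzyme removes the 3' tyrosine-FITC from a 5'-biotinylated DNA oligo (15 nM, 5 min, RT). Enzyme was E. coli-made recombinant Tdp1 at 1 nM, exposed to compound for 15 min beforehand; beads 10 ug/ml, 10 min.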
EPAC2 antagonist: qHTS for Antagonist of cAMP-regulated guanine nucleotide exchange factor 2 (EPAC2): primary screen. 360,000 tested, 0.18% active. Rap guanine nucleotide exchange factor 4 (Homo sapiens), Q8WZA2. Potency, µM (top dose mostly 114 µM), for inactives: top-dose activity, negative = inhibition, most hits filed as inhibitors. EPAC2 GEF exchange of Rap1B-BODIPY-GDP, fluorescence; note: % is set by controls: 0 for no effect and ±100 for the full control effect; nearly all actives have a fitted effect of over 45% in size
ERG-DNA inh: qHTS for Small Molecule Inhibitors of the ERG Ets/DNA interaction; Transcriptional regulator ERG (Homo sapiens), P11308; fluorescence polarization, His-ERG Ets domain / labelled DNA; Potency, µM (top dose mostly 76.9 µM), inactives show at the top dose FP activity, negative = inhibition, most hits filed as inhibitors; 370,000 tested, 0.028% active; AID 624246, 2012; active = well fitted inhibition curve with a large enough effect in the polarisation, with a control signal flat; inconclusive = small, poorly fitted or top-dose-only effect, or effect the other way, or a change in a side signal; inactive = no such curve, though single readings can be large or run the other way; the % refers to the polarisation;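 note: polarization taken with two DNA probes labelled with fluorescein and Texas red; % of control where 0% means no effect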
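His-tagged ERG Ets domain (1 uM in the protein solution; 300mM KCl, 50mM Tris-HCl, 1mM EDTA, 1mM DTT, pH 7.5) received compound, then a probe mix of 5 nM fluorescein-DNA and 100nM Texas-615-DNA. Fluorescence polarization was read for both dyes.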
Numbers without * were called inactive; ? = inconclusive; nt = not tested or not shown; ! = repeats disagree; [ ] = remark or other dose. Unless noted, calls come from the whole dose curve; as a rule, active = well fitted curve in the direction sought with a large enough effect; inconclusive = small, poorly fitted or top-dose-only effect, or another doubt; inactive = no such curve, though single readings can be large; an effect the other way counts as inactive or inconclusive. Potency is the fitted concentration of half-maximal effect.

SMILES	EPAC1 antagonist	EPAC2 ag	EPAC1 agonist	TDP1 block	EPAC2 antagonist	ERG-DNA inh
NC1CCCC[C@@H]1N (some centres undefined)	nt	nt	nt	13%	nt	nt
[O-][Cl+]O	nt	nt	nt	6%	nt	nt
CC1COC2=C1C(=O)C(=O)c1c2ccc2c1CCCC2(C)C (centres undefined)	nt	nt	nt	20%	nt	nt
CCCCC/C=C\C/C=C\C/C=C\C/C=C\CCCC(=O)N(Cc1ccc(O)c(Cl)c1)Cc1ccc(O)c(Cl)c1	nt	nt	nt	-3%	nt	nt
[Hg+][c]1ccccc1	nt	nt	nt	11%	nt	nt
COC(=O)[C@]1(C)CC[C@@]2(C)CC[C@@]3(C)C4=CC=C5C(=CC(=O)C(O)=C5C)[C@@]4(C)CC[C@@]3(C)C2C1 (some centres undefined)	nt	nt	nt	9%[12.3 µM]	nt	nt
Oc1c(Cl)cccc1Cc1cc(Cl)cc(Cl)c1O	79µM*	0%	0%	nt	22µM*	7%
CCOC(=O)C1OC1(C)c1ccccc1 (centres undefined)	nt	nt	nt	10%	nt	nt
Oc1ccc(Cl)cc1Sc1cc(Cl)ccc1O	?	3%	3%	10%	35µM*	-2%
Cc1c(C(c2ccc(F)cc2)c2c(O)c3ccccc3oc2=O)c(=O)n(-c2ccccc2)n1C (centres undefined)	-28%	4%	4%	3%	10%	-7%
CN1CCN2c3ccc(N)cc3CC3(C(=O)NC(=O)NC3=O)C2C1 (centres undefined)	?	9%	7%	45µM*	-3%	-5%
CCN1/C(=C/C=C/C2=[N+](CC)c3ccccc3C2(C)C)C(C)(C)c2ccccc21	47%	18µM*	56µM*	nt	144%	nt
CC(C)CON=O	nt	nt	nt	5%	nt	nt
CCOC(=O)C1CCN(/C=C2/C(=O)NC(=O)N(Cc3ccco3)C2=O)CC1	14%	-6%	1%	40µM*	7%	7%
CN1C(=O)N(C)C(=O)C2(Cc3cc(N)ccc3N3CCN(c4ccccc4F)CC32)C1=O (centres undefined)	nt	nt	nt	-6%	nt	nt
CCCCNC(=O)c1c(N)n(CCCOC)c2nc3ccccc3nc12	?	10%	7%	nt	?	9%
CCOC(=O)c1c(N)n(CCCOC(=O)c2ccco2)c2nc3ccccc3nc12	-15%	-11%	3%	5%	-5%	4%
Cc1ccc(OCCOc2cccc(C=C3C(=O)NC(=O)NC3=O)c2)c(C)c1	-14%	1%	7%	79µM*	-18%	-5%
CCn1c(O)c(/C=N/NC(=O)c2ccncc2)c(=O)n(CC)c1=S	69%	?	56µM*	5%	8%	14%
Oc1c(Br)c(Br)c(Br)c(Br)c1Br	71µM*	-6%	-14%	4%	20µM*	6%
Cc1ccc(OCCn2cccc2/C=C2/C(=O)NC(=O)N(Cc3ccco3)C2=O)cc1	?	-3%	1%	3%	0%	36%
N#CC(C#N)=NNc1ccc(S(N)(=O)=O)cc1	56µM*	-1%	0%	nt	-28%	9%
CC(C)CCOP(=O)(c1ccc(N(C)C)cc1)C(O)c1ccc(Cl)cc1Cl (centres undefined)	-23%	5%	2%	nt	35µM*	1%
CCCCn1c(=O)c(C(=O)NCc2ccccc2Cl)c(O)c2ccccc21	-18%	9%	13%	nt	5%	14%
O=C(c1ccccc1)C(CN1CCCC1)c1ccccc1 (centres undefined)	-28%	-3%	5%	-2%	0%	1%
SMILES	EPAC1 antagonist	EPAC2 ag	EPAC1 agonist	TDP1 block	EPAC2 antagonist	ERG-DNA inh
Cc1onc(-c2ccccc2Cl)c1C(=O)NCc1ccc2c(c1)cc(C)n2C	9%	9%	-14%	nt	-3%	25µM*
CCOC(=O)CCCc1cc[c]([Sb](=[O])([OH])[OH])cc1	nt	nt	nt	0.25µM*	nt	nt
C=CCBr	nt	nt	nt	13%	nt	nt
CCOC(=O)c1c(NS(=O)(=O)c2ccccc2)n(CCCOC)c2nc3ccccc3nc12	7.9µM*	23%	7%	-4%	?	10%
COCCNC(=O)c1c(N)n(CCC(C)C)c2nc3ccccc3nc12	45µM*	5%	-4%	-13%	79µM*	2%
COc1ccc(OC)c(N2C(=O)/C(=C/c3ccco3)C(=O)NC2=S)c1	8.9µM*	3%	4%	nt	?	35%
CN1/C(=C\C=C\C2=[N+](C)c3ccc4ccccc4c3C2(C)C)C(C)(C)c2ccccc21	nt	nt	nt	12%	nt	nt
NC(=O)c1ccc(N=Cc2c(O)n(Cc3ccco3)c(=O)[nH]c2=O)cc1	?	3%	-7%	28µM*	-1%	7%
O=c1oc2ccccc2c(O)c1C(c1ccc([N+](=O)[O-])cc1)c1c(O)c2ccccc2oc1=O	50µM*	-14%	-15%	7%	50µM*	3%
Cn1c(-c2ccccc2)c(P(=S)(c2ccccc2)c2ccccc2)c2ccccc21	nt	nt	nt	0%	nt	nt
[CH3][Hg][Cl]	nt	nt	nt	9%	nt	nt
Nc1cc(Cl)ccc1O	nt	nt	nt	-5%	nt	nt
C[C@H]1COC2=C1C(=O)C(=O)c1c2ccc2c1CCCC2(C)C	45µM*	1%	-43%	21%	7%	-7%
CCCCC/C=C\C/C=C\C/C=C\C/C=C\CCCC(=O)NCC(=O)O	nt	nt	nt	32µM*!	nt	nt
CC(=O)OC1CC(OC2C(O)CC(OC3C(O)CC(OC4CCC5(C)C(CCC6C5CC(O)C5(C)C(C7=CC(=O)OC7)CCC65O)C4)OC3C)OC2C)OC(C)C1OC1OC(CO)C(O)C(O)C1O (centres undefined)	-2%	112µM*	-16%	10%	89µM*	2%
Cc1cc(/C=C2\C(=O)NC(=O)N(Cc3ccccc3Cl)C2=O)c(C)n1-c1ccc(C(=O)O)cc1	?	3%	20%	22µM*	-5%	8%
O=C1NC(=O)C(=Cc2cn(CCOc3ccc4c(c3)OCO4)c3ccccc23)C(=O)N1	1%	100µM*	5%	2%	43%	-3%
CN(C(=O)Cc1ccc(Cl)c(Cl)c1)C(CN1CCCC1)c1cccc(N=C=S)c1 (centres undefined)	nt	nt	nt	16%	nt	nt
